Over roughly 33,000 sequences, “E-score (-0.5 to 0.5)” has its median near -0.01; the highest 2% begin near 0.26. This excerpt belongs to a sample that is enriched for the highest values.
Biological target: Ste12 (UniProt P13574)
Assay: PBM E-score (8-mer binding enrichment) (E-score (-0.5 to 0.5)); higher = stronger / more preferred TF binding
Settings: protein concentration: 200 nM; construct: GST-DNA-binding domain
Experimental: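 Universal 'all 10-mer' protein binding microarrays (Agilent AMADID 015681) probed with GST-tagged S. cerevisiae TFs (full-length or DBD) made by in vitro transcription/translation (PURExpress), about 100-200 nM. Bound TF was detected with fluorescent anti-GST. Each ungapped 8-mer (which stands for itself and its reverse complement) is scored by the PBM enrichment score (E-score), a modified Wilcoxon-Mann-Whitney statistic from -0.5 to +0.5, computed with the Universal PBM Analysis Suite. Scale: above 0.35 generally sequence-specific binding.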

Chain of UniProt P13574 (P13574 whole entry): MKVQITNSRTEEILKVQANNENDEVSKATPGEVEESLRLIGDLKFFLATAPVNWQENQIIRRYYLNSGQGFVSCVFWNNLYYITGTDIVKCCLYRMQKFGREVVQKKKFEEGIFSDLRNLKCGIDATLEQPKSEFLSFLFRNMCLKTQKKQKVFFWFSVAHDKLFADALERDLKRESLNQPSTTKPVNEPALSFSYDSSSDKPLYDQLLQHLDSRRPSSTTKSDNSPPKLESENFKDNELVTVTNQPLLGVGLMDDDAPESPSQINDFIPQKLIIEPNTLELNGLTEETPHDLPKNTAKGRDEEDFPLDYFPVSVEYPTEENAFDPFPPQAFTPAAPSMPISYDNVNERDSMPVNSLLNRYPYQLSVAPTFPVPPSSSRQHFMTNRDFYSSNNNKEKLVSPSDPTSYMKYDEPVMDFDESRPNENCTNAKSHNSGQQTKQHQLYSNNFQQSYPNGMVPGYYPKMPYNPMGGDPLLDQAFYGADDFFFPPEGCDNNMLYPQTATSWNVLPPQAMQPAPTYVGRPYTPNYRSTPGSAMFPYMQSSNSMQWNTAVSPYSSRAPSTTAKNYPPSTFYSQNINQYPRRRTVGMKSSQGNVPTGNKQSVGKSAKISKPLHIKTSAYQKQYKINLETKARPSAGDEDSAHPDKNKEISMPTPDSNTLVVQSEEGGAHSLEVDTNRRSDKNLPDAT

In order of rising “PBM E-score” value:
1. GCCCTGGA  -0.235
2. GTGTACAC  -0.224
3. GATAGATC  -0.194
4. GCCAGCTA  -0.192
5. CCCCGGGG  -0.186
6. CACTGCAC  -0.14
7. ACGGGTAC  -0.139
8. CTTGAGTC  -0.136
9. AGTAGGAG  -0.119
10. ACGTCTAC  -0.118
11. ACTAGGTC  -0.114
12. AACCCAGA  -0.108
13. AGAGGGAG  -0.106
14. TAAGTGCA  -0.104
15. CCAATATA  -0.103
16. CTTGAAAG  -0.0999
17. CAGTAGGC  -0.0958
18. CGGGACTA  -0.0932
19. CACTATGG  -0.0915
20. CACTATGC  -0.0894
21. GTCTAACA  -0.0889
22. GCATCCGA  -0.0885
23. ACTACTTC  -0.0884
24. ATCACAGG  -0.0882
25. AGACAAGC  -0.0877
26. ATGAGTTA  -0.0873
27. AAGTCACC  -0.0787
28. CAATCATC  -0.0782
29. ACCGGTGC  -0.0741
30. CTTGAACC  -0.0679
31. ATCGAGTA  -0.0649
32. ATTCCACG  -0.0633
33. TCCTAGCA  -0.0629
34. CGCTTGCC  -0.062
35. ATTGAGAG  -0.0617
36. CCGCATCC  -0.0589
37. AAAGATAG  -0.0536
38. AAACCTTC  -0.0506
39. ACTTACCT  -0.0503
40. GCCCACCA  -0.0497
41. ACCTCCAC  -0.0491
42. AACGACCA  -0.0479
43. GACTAGGA  -0.047
44. CCCTCCAC  -0.0433
45. GGTTTGAC  -0.0297
46. TAGGCGGA  -0.0248
47. AGAGTAGA  -0.0237
48. CGTTTGAC  -0.0236
49. ATGGGAAG  -0.0232
50. CTCAAGCA  -0.0187
51. CTTTAAAG  -0.0155
52. ACAAGTTC  -0.00961
53. AACTACTT  -0.00699
54. ATGTTGTA  -0.00602
55. ATAAAAGC  -0.00425
56. ATTGAAGA  0.00866
57. CTGAATCC  0.0117
58. ACCCACCA  0.0136
59. ACCTTCTC  0.0171
60. ATGTTCAC  0.0173
61. ATCAAGCA  0.0192
62. GGTCCTTA  0.0224
63. CAAAGTCG  0.0234
64. ACAAAGAT  0.0339
65. GCATCAGC  0.034
66. CTCAAACC  0.0438
67. CTAATATA  0.0456
68. CACCTAAC  0.0515
69. GTAGAAAC  0.0517
70. ATTGAAAG  0.0623
71. CGTTCTCA  0.0637
72. ATAATACG  0.0652
73. ACCCACCT  0.0687
74. TAAAAGAA  0.0708
75. AAAAGAAG  0.072
76. AGACGCGG  0.0721
77. GCTTATCC  0.0792
78. ATGGAAAT  0.0797
79. AAAGATAC  0.0821
80. GCTTGATA  0.083
81. CTGGTCGC  0.0843
82. ATCCTTTG  0.0895
83. TTATGCAA  0.0901
84. GCCCACAC  0.0974
85. CCCCACCA  0.102
86. CGTTTGAG  0.111
87. AATGATAT  0.113
88. ATTCCACC  0.113
89. GTATCAGA  0.119
90. TCTGAAAA  0.12
91. ATTGAGAC  0.122
92. GTATCAAC  0.122
93. AAAAGAAC  0.126
94. CTCGCACA  0.127
95. AGAAAAGC  0.127
96. TATGATAA  0.131
97. CAGAAAAC  0.133
98. CCCCACCG  0.137
99. TGATGCAA  0.137
100. AGAAAGTA  0.138
101. CGCCCACC  0.139
102. ATATCAAG  0.139
103. ACTTGAGA  0.142
104. AGTTTTGA  0.148
105. AAAGCAAA  0.148
106. GCAATATA  0.149
107. AAAAAGAC  0.153
108. AATTAAAT  0.156
109. CAAAAGAA  0.156
110. TGATCAAA  0.156
111. CTTGAAAA  0.157
112. AAGAAAAA  0.158
113. TCTTTGAA  0.161
114. ATAATACC  0.161
115. AGTTAAAT  0.163
116. AACAGAGT  0.173
117. AGTTTGAA  0.174
118. ACTCTGAA  0.177
119. CCTCGCAA  0.18
120. ATGGAAAA  0.186
121. CTGTAGTA  0.186
122. CAGAAAAG  0.186
123. CTATCAAA  0.186
124. GTTTTGAA  0.189
125. AAAGAAAG  0.19
126. AATGATAG  0.194
127. CGTTTTGC  0.197
128. GTTGAAAA  0.206
129. ATTTAAAC  0.207
130. CGTATGAA  0.213
131. TGTGAAAA  0.216
132. ATCAAACC  0.217
133. ATTGAAAT  0.233
134. TCATCAAA  0.236
135. CAAGAAAA  0.24
136. CATGATAC  0.242
137. CGAAAAGA  0.242
138. ATAATATG  0.248
139. AAGAAAAT  0.254
140. GGAAAATA  0.255
141. AATGATAA  0.263
142. ATGGAAAC  0.263
143. CGTTTGAA  0.265
144. AAAAGAAT  0.266
145. ATTCCACA  0.268
146. ATCAAACA  0.27
147. AAAAAGAT  0.271
148. ACAATATA  0.271
149. AAAGATAT  0.273
150. TTATCAAA  0.274
151. CGTTTTGA  0.275
152. ATTTAAAG  0.275
153. AAGAAAAC  0.275
154. ATTGAGAA  0.277
155. AATGATAC  0.278
156. AAAAAGAA  0.289
157. GTATCAAA  0.293
158. GGTTTGAA  0.297
159. AGAAAAGA  0.297
160. ATATCAAA  0.3
161. ATAATATA  0.301
162. AAGAAAAG  0.302
163. TTTGAAAA  0.309
164. ACCCACCC  0.314
165. ATAATACA  0.318
166. ATTTAAAT  0.327
167. CTCAAACA  0.341
168. GCCCACCC  0.344
169. ATATGAAA  0.346
170. AAAGAAAA  0.351
171. ATTGAAAA  0.352
172. CCCCACCC  0.361
173. TGTTTGAA  0.378
174. ATTGAAAC  0.398
175. GTTGAAAC  0.399
176. CTTGAAAC  0.479
